CHT allo act = allosteric activators of human choline transporter CHT; Q9GZV3; CHT-expressing cells, membrane potential dye, choline EC20; active compounds read high; LV-AA mutant CHT in HEK293 cells; B-score at 10 µM; actives 0.49% (n = 310,000); AID 488977;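 active = initial fluorescence not abnormally high and integrated response B-score, plate-corrected, over 3 SD above library mean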
ANO1 activ = activates or potentiates the mouse TMEM16A chloride channel; HEK293 TMEM16A/YFP-H148Q/I152L, iodide quench fluorescence; active compounds read low; AID 623877; actives 0.3% (n = 340,000); B-score at 10 µM;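 active = fluorescence-ratio B-score plate-corrected deviation score at least 3 library SD below zero, with starting fluorescence score within 5 deviations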;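 also: channel opened by trigger with iodide after compound preincubation; score built on the fluorescence ratio of max minus min over baseline; more negative score means more quench and so TMEM16A activation or potentiation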
HDAC3 inhib = blocks human histone deacetylase 3; O15379; recombinant HDAC3, fluorogenic peptide/trypsin coupled, fluorescence; inhibition, % at 8.3 µM; actives 0.15% (n = 320,000); AID 2718; in the data active = inhibition above about 26%, passing the limit was not always enough; inconclusive = no clear call, values can overlap the other calls
CHT block = inhibits the human high affinity choline transporter | Q9GZV3 | CHT-expressing cells, membrane potential dye, choline response; active compounds read low | B-score at 10 µM | actives 0.86% (n = 310,000);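 active = B-score over 3 SD under the library average, and starting fluorescence ratio not unusually high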;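 also: choline stimulus applied at its EC90 after an EC20 pre-addition; B-score computed on integrated fluorescence ratio after choline addition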
PHOSPHO1 block = PHOSPHO1 (human) inhibition. Q8TCT1. recombinant PHOSPHO1, absorbance phosphatase assay. inhibition, % at 13.3 µM. actives 1.1% (n = 290,000). AID 1565; in the data active = inhibition above about 60%
Target sequence (Q8TCT1 whole entry, looked up): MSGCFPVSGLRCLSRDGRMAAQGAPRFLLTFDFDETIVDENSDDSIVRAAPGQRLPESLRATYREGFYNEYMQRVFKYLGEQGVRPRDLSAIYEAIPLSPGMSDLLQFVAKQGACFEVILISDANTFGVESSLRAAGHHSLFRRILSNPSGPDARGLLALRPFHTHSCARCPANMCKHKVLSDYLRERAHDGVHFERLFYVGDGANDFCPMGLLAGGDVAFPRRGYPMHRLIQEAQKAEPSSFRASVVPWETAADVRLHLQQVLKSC
TMEM16A inh = mouse TMEM16A channel inhibition, primary screen; actives 1.2% (n = 310,000); HEK293 TMEM16A/YFP iodide influx fluorescence, ionomycin; normalized B-score (activity score, 25-100; higher = stronger inhibition) at 10 µM;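 active = ratio plate-corrected score three or more library SD toward inhibition, starting fluorescence score within five deviations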;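 also: score derived from kinetic fluorescence span divided by baseline fluorescence per well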
TMEM16A reconf = TMEM16A (mouse) chloride channel inhibition, re-confirmation; shares compounds with TMEM16A inh; HEK293 TMEM16A/YFP-H148Q, iodide quench fluorescence; ionomycin added to raise cell calcium; inhibition, % at 10 µM; actives 39% (n = 2,300);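 active = mean duplicate percent inhibition, scaled so buffer wells are 0 and the reference blocker 100, over three buffer SD above buffer mean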
HEK293 Ca mobil = alters calcium mobilization in TMEM16A HEK293 cells, counter-screen; TMEM16A/YFP HEK293, Fluo4 calcium mobilization; calcium response (% of ionomycin), % at 10 µM; shares compounds with TMEM16A inh; actives 2% (n = 2,300);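 active = duplicate-averaged calcium signal over 20% of the ionomycin maximum, relative to buffer baseline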;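 also: each well's signal is peak minus trough fluorescence divided by its pre-addition baseline; 0% = buffer wells and 100% = ionomycin wells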
Parental YFP cnt = parental YFP-HEK293 iodide quench counter-screen activity; 2,300 tested, under 10 active; ionomycin; YFP ratio F(max-min)/F0 at 10 µM; shares compounds with TMEM16A inh;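 active = yellow fluorescent protein signal ratio exceeding the buffer control mean by over 5 SD of those controls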;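 also: ratio is mean of duplicate wells from kinetic YFP trace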
ClC-1 rat inh = rat ClC-1 inhibition, TMEM16A specificity screen | shares compounds with TMEM16A inh | ratio percent, % at 10 µM | CHO ClC-1-YFP, iodide influx fluorescence quench; iodide control reads 0, buffer control 100 | 2,300 tested, under 10 active | AID 652236;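 active = duplicate-mean ratio percent above the mean of iodide-only control wells, which defines zero, plus 5 of their SD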;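 also: higher percent means stronger block of ClC-1 iodide influx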
* hit, by the source's call; i = inactive; ? = inconclusive; . = not tested or not shown. An excerpt weighted towards active compounds, which were near 3.2% of everything screened.

SMILES | CHT allo act | ANO1 activ | HDAC3 inhib | CHT block | PHOSPHO1 block | TMEM16A inh | TMEM16A reconf | HEK293 Ca mobil | Parental YFP cnt | ClC-1 rat inh
O=C(Nc1cccc(C(F)(F)F)c1)c1cccnc1NCCc1ccccc1 | i | i | 18 | i | -7 | 25* | i | i | -1.1 | -5
CC(C)OC(=O)CSc1nnc(-c2ccncc2)n1N | i | i | 2 | i | -6 | i | . | . | . | .
CCC1CCCCN1C1Sc2ccc(C(=O)OC)cc2NC1=O (centres undefined) | i | i | -2 | i | 10 | 25* | i | i | -1.2 | -9
Cc1ccnc(Nc2nc(-c3ccc(F)cc3)cs2)c1 | i | i | 7 | i | 19 | 100* | i | i | -1.1 | -2
c1cc(CCCc2ccncc2)ccn1 | . | i | -1 | . | . | . | . | . | . | .
N#Cc1c(NC(=O)Cn2c(=O)oc3ccccc32)oc(-c2ccccc2)c1-c1ccccc1 | i | i | 1 | i | -14 | 25* | 28%* | i | -0.94 | -12
O=c1cc(C(F)(F)F)[nH]c2c(OC(F)(F)F)cccc12 | i | i | -3 | i | 6 | 100* | 28%* | i | -1.1 | -16
CCC(Oc1ccccc1)C(=O)NC1CCCCCC1 (centres undefined) | i | i | 5 | i | . | i | . | . | . | .
O=C(NCc1ccccn1)C1CCN(S(=O)(=O)c2cnc[nH]2)CC1 | i | i | -6 | i | -14 | i | . | . | . | .
COc1cc(C(=O)NCc2ccc(S(N)(=O)=O)cc2)ccc1OCC(=O)Nc1cccc(C(F)(F)F)c1 | i | i | -13 | i | . | i | . | . | . | .
CCCN(CCC)C(=O)Cc1coc2ccc3ccccc3c12 | i | . | 7 | i | -2 | i | . | . | . | .
N#Cc1c(-c2ccccc2)nc(SCc2cccc(Cl)c2)[nH]c1=O | i | i | 8 | i | 42 | 100* | 83%* | i | -0.99 | -19
CCN1CCN(CCCNC(=O)c2ccc(/C=C3/Sc4ccccc4N(Cc4ccccc4F)C3=O)cc2)CC1 | i | i | -4 | i | -13 | i | 25%* | i | -1.3 | -6
O=C(CCc1ccc(O)cc1)c1c(O)cc(O)cc1O | i | i | -1 | i | 18 | 25* | 18%* | i | -1 | -17
Fc1cccc(CCN2CCNC[C@H]2Cc2cccc3ccccc23)c1 | i | i | -1 | i | . | i | . | . | . | .
COc1ccc(NC(=O)CSc2nnnn2-c2ccccc2F)cc1 | i | i | -4 | i | 40 | i | . | . | . | .
O=C(OCCN1CCN(c2ncc(C(F)(F)F)cc2Cl)CC1)c1ccc(Cl)cc1 | i | i | -2 | i | -11 | 100* | i | i | -1.1 | -6
Cn1nc(C(F)(F)F)c(C#N)c1N1CCN(c2ccc(F)cc2)CC1 | i | i | 1 | i | -6 | 25* | i | i | -1.3 | -12
COc1ccc(C)cc1S(=O)(=O)Nc1cc2c3c(c1)C(C)C(=O)N3CCC2 (centres undefined) | i | i | ? | i | . | i | . | . | . | .
Cc1cccc(C(=O)NC2CCN(C(=S)NCc3ccco3)CC2)c1 | i | i | 3 | i | -22 | i | . | . | . | .
Cn1c(SCC(=O)N2CCN(c3ccccc3)CC2)nnc1-c1c[nH]c2ccccc12 | i | i | 0 | i | 52 | 100* | 21%* | i | -0.87 | -8
CC(=O)c1c[nH]c2ccc(C)cc2c1=O | i | i | 2 | i | -10 | 100* | i | i | -0.89 | -9
COc1ccc(NS(=O)(=O)c2ccc(OC)c(N(C)S(=O)(=O)c3ccc(Cl)cc3)c2)cc1 | i | i | 1 | i | 28 | 100* | i | i | -1.1 | -18
Cc1cc(OCC(=O)Nc2ccncc2)c(C)cc1Br | i | i | 1 | i | 3 | 25* | 34%* | i | -0.88 | 0
O=C(CSc1nnc(C2CCCCC2)n1-c1ccccc1)NCc1ccco1 | i | i | 0 | i | -27 | i | . | . | . | .
SMILES | CHT allo act | ANO1 activ | HDAC3 inhib | CHT block | PHOSPHO1 block | TMEM16A inh | TMEM16A reconf | HEK293 Ca mobil | Parental YFP cnt | ClC-1 rat inh
O=C(O)CCN1C(=O)C2C3c4ccccc4C(c4ccccc43)[C@@H]2C1=O (some centres undefined) | i | i | -12 | i | 20 | i | . | . | . | .
COc1cc2c(cc1OC)C(c1cc3ccccc3oc1=O)=NC(C)(C)C2 | i | i | 0 | i | -26 | i | . | . | . | .
CCOC(=O)C1(Cc2ccccc2Cl)CCN(Cc2csc(C(C)=O)c2)CC1 | i | i | 6 | i | 52 | 25* | i | i | -1.1 | -9
O=C1[C@H]2[C@@H](c3ccc(F)cc3)N3C(=O)N(c4cccc(Br)c4)C(=O)[C@@]3(Cc3ccccc3)[C@H]2C(=O)N1C1CCCCC1 | i | i | -2 | i | . | i | . | . | . | .
COc1cc(C2c3cc4c(cc3C(OC3OC5COC(c6cccs6)OC5C(O)C3O)C3COC(=O)C23)OCO4)cc(OC)c1O (centres undefined) | i | i | -1 | i | 23 | 25* | i | i | -1.2 | -10
OCCCn1c(-c2ccccc2)csc1=Nc1ccccc1 | i | i | -1 | i | -1 | 100* | 28%* | i | -1 | -8
Nc1ccc(Oc2cccc(Oc3ccc(N)cc3)c2)cc1 | i | i | -3 | i | -8 | i | . | . | . | .
Fc1nc(F)c(F)c(NCCCNc2c(F)c(F)nc(F)c2F)c1F | i | i | 12 | i | -5 | 100* | 52%* | i | -1 | -28
COc1cc(NC(=O)c2cnc(N)o2)cc(C(=O)Nc2cccc(C(F)(F)F)c2)c1 | i | i | 13 | i | 44 | 100* | 46%* | i | -0.87 | -14
CC(=O)c1cc2c(cc1NC(=O)c1cc(C)nn1-c1ccccc1)OCO2 | i | i | 1 | i | 1 | i | . | . | . | .

High-throughput results as filed in PubChem.
